Data reported in PubChem BioAssay (EPA / NIEHS).
Inconclusive results are not listed. Activity calls are given as the source filed them. How the source made its calls, unless noted: active means hit-call score of the fitted dose curve at least 0.9, where 1 is the maximum; inactive means score below 0.9.

How the values were obtained:
[1] = target: Paired box protein Pax-6 (Homo sapiens) (UniProt P26367); assay: ATG_Pax6_CIS: Attagene CIS-FACTORIAL HepG2 Assay for human Paired Box 6 (PAX6) (AID 2282956); conditions: HepG2 CIS-FACTORIAL PAX6 reporter transcription, RNA readout; actives raise or lower the signal
Summary of the method: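 Readout: reporter transcript fluorescence after RT-PCR and capillary electrophoresis. Cells: HepG2, transiently transfected with cis-regulated MRTUs. Exposure 24 h. Gain or loss of signal fitted bidirectionally relative to DMSO.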

[2] = ATG_PXRE_CIS: Attagene CIS-FACTORIAL HepG2 Assay for human Pregnane X Receptor Element (PXRE) (AID 2282957); conditions: HepG2 Attagene CIS-FACTORIAL PXRE reporter, mRNA; actives raise or lower the signal
Summary of the method: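 Endogenous transcription factor activity in HepG2 was gauged through induction of reporter mRNA driven by a cis-regulating promoter element, sampled 24 h post-treatment. Activity was fitted in both directions against DMSO negative control.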

[3] = ATG_PPRE_CIS: Attagene CIS-FACTORIAL HepG2 Assay for human Peroxisome Proliferator-activated Response Element (PPRE) (AID 2282958); conditions: HepG2 PPRE cis-element reporter, Attagene transcription factor profiling; actives raise or lower the signal
Summary of the method: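 HepG2 cells are transiently transfected with multiplexed cis-promoter reporter units to report endogenous PPAR activity. After 24 h dosing, reporter mRNA is read by RT-PCR and capillary electrophoresis. Fitting is bidirectional against DMSO.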

[4] = ATG_RORE_CIS: Attagene CIS-FACTORIAL HepG2 Assay for human RAR-related Orphan Receptor Element (RORE) (AID 2282959); conditions: HepG2 Attagene cis-factorial RORE reporter, mRNA; actives raise or lower the signal
Summary of the method: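 HepG2 cells carrying transiently transfected cis-regulated reporter units; RORE-driven reporter mRNA quantified 24 h post-dosing by RT-PCR, 6-FAM primer extension, HpaI digestion and capillary electrophoresis. Bidirectional fit versus DMSO.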

[5] = ATG_Sox_CIS: Attagene CIS-FACTORIAL HepG2 Assay for human SRY-box transcription factor (SOX) (AID 2282960); conditions: HepG2 Attagene cis-factorial SOX reporter, mRNA; actives raise or lower the signal
Summary of the method: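 HepG2 cells transiently transfected with multiple cis-regulated reporter units, then dosed for 24 h. Reporter mRNA quantified by RT-PCR, fluorescent labelling, HpaI digestion and capillary electrophoresis; bidirectional fit versus DMSO.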

[6] = target: Transcription factor Sp1 (Homo sapiens) (UniProt P08047); assay: ATG_Sp1_CIS: Attagene CIS-FACTORIAL HepG2 Assay for human Specificity Protein 1 (Sp1) (AID 2282961); conditions: HepG2 Sp1 cis-reporter transcription, actives raise or lower the signal
Summary of the method: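 HepG2 cells transiently transfected with multiplexed cis-regulated reporter constructs, chemical exposure 24 h. Reporter mRNA quantified by RT-PCR with capillary electrophoresis; bidirectional fit relative to DMSO.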

[7] = ATG_SREBP_CIS: Attagene CIS-FACTORIAL HepG2 Assay for human Sterol Regulatory Element Binding (SREBP) (AID 2282962); conditions: HepG2 Attagene cis-factorial SREBP reporter, mRNA; actives raise or lower the signal
Summary of the method: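 Readout: fluorescent reporter-transcript peaks resolved by capillary electrophoresis after RT-PCR. Cells were human HepG2 carrying transfected cis-promoter reporter constructs, dosed for 24 h. Gain or loss of signal was fitted against DMSO controls.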

[8] = target: Signal transducer and activator of transcription 3 (Homo sapiens) (UniProt P40763); assay: ATG_STAT3_CIS: Attagene CIS-FACTORIAL HepG2 Assay for human Signal Transducer and Activator of Transcription 3 (STAT3) (AID 2282963); conditions: HepG2, Attagene cis-factorial STAT3 reporter transcription; actives raise or lower the signal
Summary of the method: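 Uses human liver HepG2 transiently carrying cis-regulated reporter transcription units. Following 24 h dosing, reporter mRNA induction was detected by RT-PCR and capillary electrophoresis, analysed bidirectionally versus DMSO.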

[9] = ATG_TA_CIS: Attagene CIS-FACTORIAL HepG2 Assay for human TA Basal Promoter (AID 2282964); conditions: HepG2 Attagene CIS-factorial TA basal promoter reporter; actives raise or lower the signal
Summary of the method: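 Transient MRTU transfection of HepG2 preceded 24 h compound exposure. Reporter mRNA levels were then read by RT-PCR with capillary electrophoresis, and this background-control endpoint was fitted bidirectionally to DMSO.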

[10] = ATG_TCF_b_cat_CIS: Attagene CIS-FACTORIAL HepG2 Assay for human T-Cell-Factor with beta-catenin (TCF/b-cat) (AID 2282965); conditions: HepG2 TCF/beta-catenin cis-reporter transcription, actives raise or lower the signal
Summary of the method: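 HepG2 cells transiently transfected with multiple cis-promoter-regulated reporter transcription units, so endogenous transcription factor activity is measured. Reporter mRNA read 24 hours after dosing by RT-PCR, fluorescent labelling and capillary electrophoresis; bidirectional fitting against DMSO.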

[11] = ATG_TAL_CIS: Attagene CIS-FACTORIAL HepG2 Assay for human TAL Basal Promoter (AID 2282966); conditions: HepG2 Attagene cis-factorial TAL promoter reporter; actives raise or lower the signal;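 further: background control endpoint measuring basal TAL promoter reporter mRNA not a specific factor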
Summary of the method: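 Endogenous transcription-factor activity is sensed in HepG2 cells through transfected cis-promoter reporter constructs. After 24 h dosing, reporter transcripts are quantified by RT-PCR and capillary electrophoresis. Gain or loss of signal is fitted relative to DMSO.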

[12] = ATG_TGFb_CIS: Attagene CIS-FACTORIAL HepG2 Assay for human Transforming Growth Factor (TGF) (AID 2282967); conditions: HepG2 Attagene CIS TGFb reporter, mRNA transcription; actives raise or lower the signal
Summary of the method: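 After a 24-hour incubation with compound, transfected HepG2 cells were lysed for RNA; reporter cDNA was amplified, fluorescently end-labeled and separated by CE. DMSO served as baseline for bidirectional fits.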

[13] = ATG_VDRE_CIS: Attagene CIS-FACTORIAL HepG2 Assay for human Vitamin D Receptor Element (VDRE) (AID 2282968); conditions: HepG2 VDRE cis-reporter transcription, actives raise or lower the signal
Summary of the method: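 Transfected HepG2 reporter cells, chemical treatment 24 h. RNA isolated, cDNA amplified with reporter-specific primers, products analysed by capillary electrophoresis. Endpoint fitted in both directions versus DMSO.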

[14] = target: Estrogen receptor (Homo sapiens) (UniProt P03372); assay: ATG_ERa_TRANS: Attagene TRANS-FACTORIAL HepG2 Assay for human Estrogen Receptor alpha (ERa) (AID 2282970; active means hit-call score of the fitted dose curve at least 0.9, where 1 is the maximum); conditions: HepG2 Attagene TRANS ERa GAL4 reporter, mRNA
Summary of the method: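 Transfected HepG2 cells carrying GAL4-UAS-driven reporter units were dosed for 24 hours. Total RNA was reverse-transcribed, reporter sequences PCR-amplified, FAM-labelled, HpaI-digested and resolved by capillary electrophoresis. Increases over DMSO control defined activity.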

[15] = target: Steroid hormone receptor ERR1 (Homo sapiens) (UniProt P11474); assay: ATG_ERRa_TRANS: Attagene TRANS-FACTORIAL HepG2 Assay for human Estrogen-Related Receptor alpha (ERRa) (AID 2282971; active means hit-call score of the fitted dose curve at least 0.9, where 1 is the maximum); conditions: HepG2 Attagene TRANS reporter, ERRa transactivation
Summary of the method: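 HepG2 cells were transiently transfected with multiple GAL4-UAS reporter units, then dosed with compound for 24 h. Total RNA was reverse-transcribed, reporter cDNA PCR-amplified and fluorescently labelled, and fragments resolved by capillary electrophoresis; induction was compared with DMSO.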

[16] = target: X-box-binding protein 1 (Homo sapiens) (UniProt P17861); assay: ATG_Xbp1_CIS: Attagene CIS-FACTORIAL HepG2 Assay for human X-box Binding Protein 1 (XBP1) (AID 2282972); conditions: HepG2 XBP1 cis-element reporter, Attagene multiplex; actives raise or lower the signal
Summary of the method: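 Read-out: fluorescent reporter mRNA fragments resolved by capillary electrophoresis after RT-PCR. Human HepG2 liver cells carried transfected cis-promoter reporter units and were exposed to chemicals for 24 hours. Gain or loss of signal fitted relative to DMSO baseline.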

[17] = ATG_M_19_TRANS: Attagene TRANS-FACTORIAL HepG2 Assay for M19 Transcription Factor (Internal Marker) (AID 2282974; active means hit-call score of the fitted dose curve at least 0.9, where 1 is the maximum); conditions: HepG2 Attagene TRANS-FACTORIAL M19 internal marker reporter
Summary of the method: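 HepG2 transiently transfected with GAL4-UAS multiplex reporter constructs, exposed 24 h; reporter RNA quantified by RT-PCR, 6-FAM labeling, HpaI digestion and capillary electrophoresis; internal background marker fitted upward versus DMSO.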

[18] = ATG_PBREM_CIS: Attagene CIS-FACTORIAL HepG2 Assay for human Phenobarbital-responsive Enhancer Module (PBREM) (AID 2282955); conditions: HepG2 PBREM cis-reporter, Attagene multiplexed transcription; actives raise or lower the signal
Summary of the method: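 HepG2 cells transiently transfected with multiple cis-regulated reporter units measure endogenous transcription factor activity; 24 h compound exposure. Reporter mRNA quantified by RT-PCR, fluorescent labelling, HpaI digestion and capillary electrophoresis; bidirectional fit versus DMSO.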

[19] = target: Nuclear receptor subfamily 1 group I member 3 (Homo sapiens) (UniProt Q14994); assay: ATG_CAR_TRANS: Attagene TRANS-FACTORIAL HepG2 Assay for human Constitutive Androstane Receptor (CAR) (AID 2282969; active means hit-call score of the fitted dose curve at least 0.9, where 1 is the maximum;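 further: activators raise reporter mRNA above DMSO so AC50 marks induction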); conditions: HepG2 Attagene TRANS-FACTORIAL CAR reporter
Summary of the method: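 Steps: transient transfection of HepG2 with multiple GAL4-UAS reporter units; 24 h compound incubation; RNA isolation, RT-PCR, 6-FAM primer extension, HpaI digest; capillary electrophoresis. Gain-of-signal relative to DMSO negative control.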

[20] = target: Androgen receptor (Homo sapiens) (UniProt P10275); assay: ATG_AR_TRANS: Attagene TRANS-FACTORIAL HepG2 Assay for human Androgen Receptor (AR) (AID 2282973; active means hit-call score of the fitted dose curve at least 0.9, where 1 is the maximum); conditions: HepG2 Attagene TRANS-FACTORIAL AR reporter transcription
Summary of the method: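 Transfected HepG2, 24 h treatment, chimeric NR-Gal4 driving GAL4-UAS reporters. mRNA induction by RT-PCR/capillary electrophoresis fluorescence; DMSO as negative control and baseline.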

Measured: AC50

Paired box protein Pax-6 (Homo sapiens), sequence (P26367 whole entry, looked up): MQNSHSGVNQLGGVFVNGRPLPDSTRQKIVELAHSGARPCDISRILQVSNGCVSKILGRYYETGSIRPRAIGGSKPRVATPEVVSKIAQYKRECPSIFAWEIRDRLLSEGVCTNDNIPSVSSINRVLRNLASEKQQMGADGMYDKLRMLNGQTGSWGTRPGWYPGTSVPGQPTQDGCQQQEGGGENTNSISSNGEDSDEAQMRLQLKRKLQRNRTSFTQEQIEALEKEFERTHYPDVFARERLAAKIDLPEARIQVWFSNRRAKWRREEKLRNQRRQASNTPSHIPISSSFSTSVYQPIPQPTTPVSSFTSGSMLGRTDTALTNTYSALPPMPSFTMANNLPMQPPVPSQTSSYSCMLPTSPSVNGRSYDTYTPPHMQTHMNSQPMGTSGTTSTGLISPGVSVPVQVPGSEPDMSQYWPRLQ
Estrogen receptor (Homo sapiens), sequence (P03372 whole entry, looked up, the tested form may be a part): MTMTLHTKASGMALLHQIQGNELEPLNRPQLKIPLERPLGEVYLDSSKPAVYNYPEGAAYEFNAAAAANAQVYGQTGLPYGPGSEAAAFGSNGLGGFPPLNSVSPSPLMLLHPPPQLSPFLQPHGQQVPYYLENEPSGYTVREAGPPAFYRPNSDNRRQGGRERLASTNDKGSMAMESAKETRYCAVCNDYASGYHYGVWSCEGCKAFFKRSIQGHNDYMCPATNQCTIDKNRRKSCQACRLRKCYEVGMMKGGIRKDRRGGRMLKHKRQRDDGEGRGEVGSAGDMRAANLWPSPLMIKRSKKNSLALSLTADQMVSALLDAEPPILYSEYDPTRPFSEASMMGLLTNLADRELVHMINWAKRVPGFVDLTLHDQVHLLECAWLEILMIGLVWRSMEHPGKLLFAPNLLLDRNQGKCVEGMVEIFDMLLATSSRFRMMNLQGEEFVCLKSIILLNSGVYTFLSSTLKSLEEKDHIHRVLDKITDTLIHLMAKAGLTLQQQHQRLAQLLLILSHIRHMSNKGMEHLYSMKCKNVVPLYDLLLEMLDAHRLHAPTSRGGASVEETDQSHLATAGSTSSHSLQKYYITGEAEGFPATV
Steroid hormone receptor ERR1 (Homo sapiens), sequence (P11474 whole entry, looked up, the tested form may be a part): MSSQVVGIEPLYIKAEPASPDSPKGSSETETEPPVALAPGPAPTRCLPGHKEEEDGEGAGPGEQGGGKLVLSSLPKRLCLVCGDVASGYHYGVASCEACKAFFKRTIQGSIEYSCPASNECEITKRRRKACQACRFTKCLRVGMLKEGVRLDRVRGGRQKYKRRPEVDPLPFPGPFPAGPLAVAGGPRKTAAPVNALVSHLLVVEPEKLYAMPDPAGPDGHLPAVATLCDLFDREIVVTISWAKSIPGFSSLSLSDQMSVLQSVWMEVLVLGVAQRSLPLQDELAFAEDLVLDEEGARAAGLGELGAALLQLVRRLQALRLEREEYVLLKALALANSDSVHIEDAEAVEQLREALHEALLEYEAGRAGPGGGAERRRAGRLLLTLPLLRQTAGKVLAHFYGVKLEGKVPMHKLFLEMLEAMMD
Signal transducer and activator of transcription 3 (Homo sapiens), sequence (P40763 whole entry, looked up): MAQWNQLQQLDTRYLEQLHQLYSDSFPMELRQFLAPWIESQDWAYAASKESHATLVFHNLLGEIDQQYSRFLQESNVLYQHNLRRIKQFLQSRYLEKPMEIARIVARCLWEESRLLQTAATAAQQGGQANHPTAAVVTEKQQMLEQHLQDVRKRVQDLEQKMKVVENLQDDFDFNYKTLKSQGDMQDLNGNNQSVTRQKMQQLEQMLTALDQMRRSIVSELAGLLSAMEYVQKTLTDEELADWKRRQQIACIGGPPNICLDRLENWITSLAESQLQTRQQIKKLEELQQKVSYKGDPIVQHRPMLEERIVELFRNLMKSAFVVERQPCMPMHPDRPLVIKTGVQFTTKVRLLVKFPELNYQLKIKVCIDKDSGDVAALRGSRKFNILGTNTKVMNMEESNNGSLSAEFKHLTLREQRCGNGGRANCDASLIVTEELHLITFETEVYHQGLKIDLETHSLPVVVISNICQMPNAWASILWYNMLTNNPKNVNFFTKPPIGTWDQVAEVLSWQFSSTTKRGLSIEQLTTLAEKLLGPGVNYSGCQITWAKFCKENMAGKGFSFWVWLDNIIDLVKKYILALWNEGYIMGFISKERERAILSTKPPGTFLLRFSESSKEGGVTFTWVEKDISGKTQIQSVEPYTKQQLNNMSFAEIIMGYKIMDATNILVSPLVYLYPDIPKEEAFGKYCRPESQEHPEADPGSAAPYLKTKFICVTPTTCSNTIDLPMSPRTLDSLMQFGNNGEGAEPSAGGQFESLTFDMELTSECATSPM
Transcription factor Sp1 (Homo sapiens), sequence (P08047 whole entry, looked up): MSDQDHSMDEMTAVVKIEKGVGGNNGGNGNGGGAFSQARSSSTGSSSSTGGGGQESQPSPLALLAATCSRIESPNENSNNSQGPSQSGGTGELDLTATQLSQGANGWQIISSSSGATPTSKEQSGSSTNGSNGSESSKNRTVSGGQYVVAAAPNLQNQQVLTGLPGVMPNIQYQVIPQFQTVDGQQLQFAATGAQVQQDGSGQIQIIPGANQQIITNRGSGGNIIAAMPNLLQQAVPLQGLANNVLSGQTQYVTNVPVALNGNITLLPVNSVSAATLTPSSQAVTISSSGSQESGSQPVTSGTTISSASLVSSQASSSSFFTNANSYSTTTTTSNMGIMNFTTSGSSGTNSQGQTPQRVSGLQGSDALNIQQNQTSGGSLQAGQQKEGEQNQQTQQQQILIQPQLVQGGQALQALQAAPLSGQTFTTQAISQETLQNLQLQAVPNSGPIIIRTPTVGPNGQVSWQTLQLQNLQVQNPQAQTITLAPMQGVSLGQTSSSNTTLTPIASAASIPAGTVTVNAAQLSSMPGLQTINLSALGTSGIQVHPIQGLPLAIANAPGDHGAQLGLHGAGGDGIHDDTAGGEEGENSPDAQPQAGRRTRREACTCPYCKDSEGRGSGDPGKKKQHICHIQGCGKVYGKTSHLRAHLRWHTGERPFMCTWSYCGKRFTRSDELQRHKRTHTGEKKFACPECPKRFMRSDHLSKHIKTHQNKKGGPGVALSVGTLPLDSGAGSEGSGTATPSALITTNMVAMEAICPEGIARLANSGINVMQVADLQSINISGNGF
Nuclear receptor subfamily 1 group I member 3 (Homo sapiens), sequence (Q14994 whole entry, looked up, the tested form may be a part): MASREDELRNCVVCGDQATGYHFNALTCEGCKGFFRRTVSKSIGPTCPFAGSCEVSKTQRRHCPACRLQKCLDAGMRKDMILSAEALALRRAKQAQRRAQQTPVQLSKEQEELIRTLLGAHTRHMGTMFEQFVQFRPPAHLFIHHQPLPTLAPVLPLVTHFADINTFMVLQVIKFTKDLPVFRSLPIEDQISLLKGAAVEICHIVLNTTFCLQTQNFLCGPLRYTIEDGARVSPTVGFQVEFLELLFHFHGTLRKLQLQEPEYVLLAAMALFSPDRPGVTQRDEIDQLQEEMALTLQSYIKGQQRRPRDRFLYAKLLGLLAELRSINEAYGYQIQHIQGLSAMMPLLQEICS
X-box-binding protein 1 (Homo sapiens), sequence (P17861 whole entry, looked up, the tested form may be a part): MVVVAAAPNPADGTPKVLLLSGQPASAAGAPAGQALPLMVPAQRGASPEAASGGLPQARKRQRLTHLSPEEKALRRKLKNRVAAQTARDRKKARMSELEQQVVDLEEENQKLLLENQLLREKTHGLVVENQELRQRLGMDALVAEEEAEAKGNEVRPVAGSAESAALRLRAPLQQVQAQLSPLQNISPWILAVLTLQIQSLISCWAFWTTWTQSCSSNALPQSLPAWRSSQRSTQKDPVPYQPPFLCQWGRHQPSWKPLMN
Androgen receptor (Homo sapiens), sequence (P10275 whole entry, looked up, the tested form may be a part): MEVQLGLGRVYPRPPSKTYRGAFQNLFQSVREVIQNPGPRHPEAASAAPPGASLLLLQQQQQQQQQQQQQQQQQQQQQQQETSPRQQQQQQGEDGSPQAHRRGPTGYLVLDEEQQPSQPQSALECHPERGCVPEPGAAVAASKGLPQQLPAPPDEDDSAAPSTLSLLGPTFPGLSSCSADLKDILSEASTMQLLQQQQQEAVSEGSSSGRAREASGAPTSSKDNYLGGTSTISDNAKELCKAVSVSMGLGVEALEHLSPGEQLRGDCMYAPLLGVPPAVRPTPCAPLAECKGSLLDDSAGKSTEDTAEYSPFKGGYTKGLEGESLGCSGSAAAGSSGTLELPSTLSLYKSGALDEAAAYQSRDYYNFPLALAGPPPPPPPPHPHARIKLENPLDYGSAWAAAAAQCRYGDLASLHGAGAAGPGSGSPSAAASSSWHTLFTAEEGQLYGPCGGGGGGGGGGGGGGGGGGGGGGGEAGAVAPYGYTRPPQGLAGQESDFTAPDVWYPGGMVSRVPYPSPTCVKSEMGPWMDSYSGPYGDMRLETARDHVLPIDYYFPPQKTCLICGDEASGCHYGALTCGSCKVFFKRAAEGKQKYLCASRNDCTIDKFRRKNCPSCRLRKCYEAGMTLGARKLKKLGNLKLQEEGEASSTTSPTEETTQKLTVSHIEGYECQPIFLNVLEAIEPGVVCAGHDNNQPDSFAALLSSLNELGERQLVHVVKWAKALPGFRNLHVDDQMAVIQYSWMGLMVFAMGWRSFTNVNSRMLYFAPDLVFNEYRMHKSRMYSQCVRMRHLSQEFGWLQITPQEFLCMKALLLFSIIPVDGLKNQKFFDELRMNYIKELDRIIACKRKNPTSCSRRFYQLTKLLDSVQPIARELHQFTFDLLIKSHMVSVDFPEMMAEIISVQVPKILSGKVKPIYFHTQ

COC(=O)N(C(=O)N1CO[C@@]2(C(=O)OC)Cc3cc(Cl)ccc3C2=N1)c1ccc(OC(F)(F)F)cc1
active: [2] 1.24 µM | [4] 13.2 µM | [7] 5.39 µM | [13] 2.98 µM
not listed: [18] | [19] | [20]
inactive: all other assays above

CCCCC(C#N)(Cn1cncn1)c1ccc(Cl)cc1 (stereo unspecified)
active: [2] 13.8 µM | [7] 12.6 µM
not listed: [13] | [17] | [20]
inactive: all other assays above

CC1(C)C(C=C(Cl)Cl)C1C(=O)OC(C#N)c1cccc(Oc2ccccc2)c1 (stereo unspecified)
active: [18] 13.1 µM | [2] 2.32 µM | [13] 4.91 µM | [14] 19.7 µM
not listed: [3] | [15] | [20]
inactive: all other assays above

O=C1C2CC=CCC2C(=O)N1SC(Cl)(Cl)Cl (stereo unspecified)
not listed: [4] | [20]
inactive: all other assays above

COP(=O)(OC)O/C(C)=C/C(=O)N(C)C
active: [2] 68.5 µM
not listed: [15] | [17] | [18] | [19] | [20]
inactive: all other assays above

CCOP(=S)(OCC)Oc1nc(Cl)n(C(C)C)n1
active: [2] 0.655 µM | [7] 5.98 µM | [13] 5.61 µM | [14] 29.9 µM
not listed: [3] | [15] | [17] | [18] | [19] | [20]
inactive: all other assays above

Clc1cccc(C(Cl)(Cl)Cl)n1
active: [2] 48.7 µM
not listed: [3] | [13] | [15] | [18] | [19]
inactive: all other assays above

Cc1cnc(C2=NC(C)(C(C)C)C(=O)N2)c(C(=O)O)c1 (stereo unspecified)
active: [2] 24.8 µM | [13] 50 µM
not listed: [15] | [18] | [19] | [20]
inactive: all other assays above

CCCN(CC)CC1COC2(CCC(C(C)(C)C)CC2)O1 (stereo unspecified)
active: [18] 16.1 µM | [1] 21.9 µM | [2] 13.5 µM | [4] 18.1 µM | [5] 35.5 µM | [7] 24.5 µM | [8] 86.3 µM | [12] 19.9 µM | [13] 9.19 µM | [16] 25.3 µM
inactive: [6] | [9] | [10] | [11] | [19] | [14] | [17]

CO/N=C(/C1=NOCCO1)c1ccccc1Oc1ncnc(Oc2ccccc2Cl)c1F
active: [18] 5.03 µM | [1] 9.47 µM | [2] 0.483 µM | [7] 1.25 µM | [16] 0.574 µM
not listed: [13] | [15] | [20]
inactive: all other assays above

N#Cc1c(Cl)cccc1Cl
active: [2] 21.6 µM
not listed: [13] | [15] | [20]
inactive: all other assays above

CCNP(=S)(OC)O/C(C)=C/C(=O)OC(C)C (stereo unspecified)
active: [18] 14.7 µM | [2] 2.6 µM | [7] 16.3 µM | [13] 13.8 µM | [14] 31.9 µM
not listed: [3] | [15] | [17] | [20]
inactive: all other assays above
